High-throughput results (PubChem)
Six1-Eya2 inh: Six1/Eya2 interaction inhibition; AlphaScreen GST-Six1/His-Eya2 binding, biochemical; stronger effect = lower value; Q15475+O00167; activity change, % (test concentration not listed); AID 651725; hit rate 0.56% among 360,000; in the data active means activity change below about -65%; inconclusive means mostly about -30% to -63%; further: on the % scale 0 is the no-effect control and ±100 the full control effect
Target sequence (O00167 whole entry, looked up): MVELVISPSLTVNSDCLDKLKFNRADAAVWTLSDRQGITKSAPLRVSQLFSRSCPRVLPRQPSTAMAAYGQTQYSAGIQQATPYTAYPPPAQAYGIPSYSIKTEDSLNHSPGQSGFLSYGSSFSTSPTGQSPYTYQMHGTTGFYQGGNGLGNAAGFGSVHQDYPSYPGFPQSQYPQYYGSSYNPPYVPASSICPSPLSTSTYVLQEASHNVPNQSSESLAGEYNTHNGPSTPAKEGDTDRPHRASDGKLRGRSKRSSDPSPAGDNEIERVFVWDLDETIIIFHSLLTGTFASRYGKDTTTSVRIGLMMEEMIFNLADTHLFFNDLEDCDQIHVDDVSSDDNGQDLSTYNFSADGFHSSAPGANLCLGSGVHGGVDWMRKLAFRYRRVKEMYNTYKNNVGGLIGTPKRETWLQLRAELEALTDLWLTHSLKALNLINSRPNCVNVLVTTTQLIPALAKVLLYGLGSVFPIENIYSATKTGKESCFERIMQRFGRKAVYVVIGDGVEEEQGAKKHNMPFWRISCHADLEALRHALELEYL
Target sequence (Q15475 whole entry, looked up): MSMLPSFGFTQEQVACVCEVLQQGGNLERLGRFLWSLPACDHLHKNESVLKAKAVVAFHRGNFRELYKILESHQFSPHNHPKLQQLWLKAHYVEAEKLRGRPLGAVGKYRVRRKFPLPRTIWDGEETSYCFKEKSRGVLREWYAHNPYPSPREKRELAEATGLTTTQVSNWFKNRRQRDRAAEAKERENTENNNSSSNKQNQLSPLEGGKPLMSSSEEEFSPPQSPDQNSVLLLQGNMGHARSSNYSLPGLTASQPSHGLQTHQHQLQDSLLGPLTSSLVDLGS
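Compounds are tested against tagged Six1 and Eya2 proteins bridged by glutathione donor and nickel acceptor beads; after a one-hour incubation at 37 °C without light, AlphaScreen emission is recorded.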
VP16 counter: inhibits Gal4-VP16 luciferase reporter, ROR gamma counter-screen. Drosophila S2 Gal4-VP16 UAS-luciferase, luminescence, 20 h. Potency, µM (doses to about 53.6 µM), for the others: at the top dose activity, negative = inhibition, most hits filed as inhibitors. hit rate 3.5% among 310,000;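 further: Gal4-VP16 expression switched on by copper sulfate through the metallothionein promoter; potency means the concentration at half of the fitted maximal effect; on the % scale 0 is the no-effect control and ±100 the full control effect; nearly all actives have a fitted effect of over 50% in size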
CtBP-E1A inh: CtBP/E1A binding inhibition; AlphaScreen GST-E1A/His-CtBP binding, 1536-well; stronger effect = lower value; activity change, % (concentration not given with the values); hit rate 0.49% among 340,000; in the data active means activity change below about -65%; inconclusive means mostly about -30% to -63%; further: on the % scale 0 is the no-effect control and ±100 the full control effect
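Protein mix (5X: 125 nM each GST-E1A, His-CtBP) was incubated with pinned compound 2 h at 37 deg C in dark, in 50 mM Tris pH 8.0 buffer with 300 mM NaCl. Glutathione donor and nickel acceptor beads followed; AlphaScreen signal read after 1 h.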
p53 reactivation: mutant p53 re-activation in reporter cells. H1299 p53-A138V BP100-luciferase reporter, luminescence, 24 h. Potency, µM (doses to about 92.2 µM), without a hit: at the top dose activity change, positive = activation, actives largely listed as activators. hit rate 0.063% among 320,000. AID 504706; further: potency means the concentration at half of the fitted maximal effect; % of control where 0% means no effect; nearly all actives have a fitted effect of over 45% in size
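H1299 (p53-null), stable ts p53-A138V + BP100-Luc; 1000 cells/well, Opti-MEM/10% FBS; cpd 4 pt, 1:5; 24 h, 37 deg C, 5% CO2; detection reagent 10 min RT; luminescence.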
RORg inh: ROR gamma (mouse) transcription inhibition; hit rate 5.4% among 310,000; Potency, µM (doses to about 53.6 µM), without a hit: at the top dose activity change, negative = inhibition, hits mostly inhibitors; P51450; Drosophila S2 Gal4-RORgamma UAS-luciferase reporter, 20 h; further: potency means the concentration at half of the fitted maximal effect; on the % scale 0 is the no-effect control and ±100 the full control effect; nearly all actives have a fitted effect of over 60% in size
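Schneider cells (Drosophila), stable Gal4 DBD–ROR gamma + UAS-luc; 1 hr cmpd preincubation; Cu2+ induction 700 uM final; 20 hr ambient; luminescence.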
The depositor's hits bear a star; u = inconclusive; x = no result given; [ ] = another dose, or the depositor's remark. In the library only some 5.4% were active in any assay of this set; here they are far more common. Unless noted, the call rests on the fitted dose curve; in most records, active means well fitted curve in the direction sought with a large enough effect; inconclusive means small, poorly fitted or top-dose-only effect, or another doubt; inactive means no such curve, though single readings can be large; an effect the other way counts as inactive or inconclusive.

SMILES	Six1-Eya2 inh	VP16 counter	CtBP-E1A inh	p53 reactivation	RORg inh
CC(C)CNC(=S)Nc1ccc(S(N)(=O)=O)cc1	0.4	-9.2%	-5.1	8.9%	-3.8%
C/C(=N\NC(=O)CSc1nc2ccccc2o1)c1ccc(O)cc1	0.2	2.8%	-11.3	3.1%	11.2µM*
CC(C)(C)NC(=O)c1cccc(NC(=O)c2ccco2)c1	-13.4	-2.0%	-1.2	3.2%	u
Cc1cc(C)c2c(CN3CCN(Cc4ccccc4)CC3)cc(=O)oc2c1C	-6.5	-2.0%	x	1.6%	-3.3%
C[C@@H]1CN([C@H](C)CO)C(=O)CCCn2nncc2CO[C@@H]1CN(C)S(=O)(=O)c1ccc2c(c1)OCCCO2	0.3	x	-14.1	x	x
Fc1ccc(-c2nc3nc4ccccc4nc3n2Cc2ccco2)cc1	-2.8	1.9%	1.6	17.9%	u
Clc1ccc(-c2nc3c4ccccc4ccn3c2Cc2ccccc2)cc1	0.0	x	-9.0	x	x
O=C(NC(=S)NNC(=O)c1cnccn1)c1ccc(Cl)cc1	-91.8*	-4.5%	-95.4*	5.3%	14.1%
Cn1c(=O)c2c(nc(Oc3ccc4c(c3)OCO4)n2Cc2ccc(Cl)cc2)n(C)c1=O	3.7	4.3%	-2.7	-9.0%	-5.8%
Cc1ccc(C)c(NC(=S)Nc2cccnc2)c1	-8.4	-5.0%	-12.0	-2.0%	u
O=C(N[C@H]1CCCc2ccccc21)O[C@@H]1C(=O)c2cc(Br)ccc2O[C@H]1c1ccc2c(c1)OCO2	x	9.3%	x	x	0.3%
Cc1cccc(NC(=S)NCCCN2CCOCC2)c1	18.4	-1.7%	0.0	0.0%	-13.0%
CC1CCN(C(=S)NC(=O)C2CCCCC2)CC1	-6.1	u	-4.6	7.8%	12.6µM*
CCCCN1CNC(=S)N(c2cc(C)ccc2C)C1	-0.6	10µM*	-0.3	-6.0%	14.1µM*
O=c1ncn(-c2ccccc2C(F)(F)F)c2ncccc12	-4.6	-13.8%	x	2.0%	6.4%
Cc1ccc(C)n1-c1ccccc1N	x	12.6µM*	x	u	14.1µM*
Cc1ccc2nc(-c3ccc4c(c3)NC(=O)CO4)cn2c1	-13.2	u	0.9	3.8%	u
O=C(O)CCC[C@H](O)\C=C/C=C/C=C/[C@H](O)C/C=C\CCCCCO	x	-5.8%	x	x	u
CNC(=S)N1N=C(c2ccc(C)cc2)CC1c1ccc(Cl)cc1 (stereo unspecified)	-3.5	-1.7%	-9.5	-2.3%	12.6µM*
O=C(CNc1cc(S(=O)(=O)N2CCOCC2)ccc1NCC1CCCO1)Nc1cccc(F)c1 (stereo unspecified)	-0.6	-0.2%	-16.4	-10.1%	34.9%
Cc1ccc(OCCn2c(NC(=O)c3ccco3)nc3ccccc32)cc1	2.6	2µM*	-2.2	4.6%	1.58µM*
COc1cccc(-c2cncnc2N(C)Cc2ccco2)c1	x	-6.6%	x	x	1.3%
Cc1cccc(Nc2nc(-c3ccccn3)cs2)n1	u	2.51µM*	u	u	1.58µM*
CC(OC(=O)COc1ccccc1)C(=O)NC1CCCC1 (stereo unspecified)	-5.5	x	6.6	-5.0%	x
Cc1onc(-c2ccccc2)c1C(=O)NNC(=S)NC(=O)c1ccc(Br)cc1	-16.6	3.55µM*	-6.3	u	4.47µM*
SMILES	Six1-Eya2 inh	VP16 counter	CtBP-E1A inh	p53 reactivation	RORg inh
O=c1c(-c2ccccc2)c(O)nc(SCCN2CCOCC2)n1-c1ccccc1	1.5	-0.6%	3.7	-8.8%	0.9%
CCC1=C2CC[C@H]3C(=O)N(CC)C(=O)[C@H]3[C@H]2[C@@]2(Cc3ccccc3)C(=O)N(CC3CC3)C(=O)N2C1=O	x	7.6%	x	x	-13.0%
CN(CC(=O)Nc1cccc(C(F)(F)F)c1)Cc1ccccc1	10.7	u	13.3	7.7%	u
O=C(N/N=C1/CCSC1)c1cc(Br)ccc1O	-6.8	-11.2%[10 µM]	-11.9	2.5%	7.94µM*
CC1CC(C)CN(S(=O)(=O)c2ccc3c(c2)CC(C)N3C(=O)C2CC2)C1 (stereo unspecified)	-1.6	-3.6%	x	-8.9%	12.2%
C=CCn1c(N)cc(=O)nc1SCC(=O)NC(C)c1ccccc1 (stereo unspecified)	0.8	17.8µM*	1.6	4.8%	1.5%
CC1=NNC(=O)/C1=C\c1cn(-c2ccccc2)nc1-c1ccccc1	-7.8	1.8%[10 µM]	x	-9.5%	1.12µM*
CCc1ccccc1NC(=O)NCc1cccnc1	4.3	-3.6%	0.6	-6.7%	1.0%
O=C1O[C@@H]([C@@H](O)CO)[C@@H](O)[C@H]1O	x	-0.2%	x	x	-5.9%
COc1ccc2oc(=Nc3ccccc3)c(-c3nc4ccccc4[nH]3)cc2c1	11.5	u	-7.5	u	10µM*
CC(C)(C)c1ccc(C(=O)N/N=C/c2ccc(OCCCF)cc2)cc1	-13.4	-8.4%	-12.1	2.2%	-40.3%
O=S(=O)(NCc1ccccc1)c1ccc(NC(=S)NCc2ccco2)cc1	4.3	-15.6%	x	x	u
Cn1c(=O)c2c(nc(NCc3cccnc3)n2Cc2ccccc2Cl)n(C)c1=O	1.9	8.5%	-2.0	15.5%	1.0%
COc1ccc2c(c1)OC(C)(C)C(c1ccccc1)C2c1ccc(OCCN2CCCC2)cc1 (stereo unspecified)	x	-14.1%	x	x	-22.3%
COCc1cc(S(=O)c2ccc(Cl)cc2)nc(C)n1 (stereo unspecified)	2.6	u	2.0	-9.5%	4.47µM*
Cc1ccc(C(=O)N/N=C(\CC(C)C)c2ccccc2)cc1	6.6	u	0.6	u	u
NC1(C(=O)O)C[C@@H](C(=O)O)[C@H](C(=O)O)C1	x	-8.6%	x	x	-0.1%
CC(=O)Nc1sc2c(c1-c1nc3ccccc3s1)CCN(C(C)C)C2	4.3	11.2µM*	1.5	0.8%	8.91µM*
Cc1nnc(NC(=O)c2ccc(Br)cc2)s1	-2.9	-5.7%	3.2	17.4%	11.6%
Cc1cc(C)n(-c2ccc(C(=O)Nc3ccc(C)c(S(=O)(=O)N(C)C)c3)cc2)n1	u	17.8µM*	u	-5.6%	-34.1%
NNC(=S)Nc1cccc(Cl)c1	-0.9	u	1.2	4.5%	7.94µM*
CNc1nc(C23CC4CC(CC(C4)C2)C3)cs1	-16.8	-25.4%	-6.4	-0.6%	10µM*
O=C(CSc1n[nH]c(-c2cccs2)n1)N1CCCc2ccccc21	-0.9	1.3%	4.1	-5.3%	u
C=CCc1cccc(/C=N/NC(=O)CCCNc2ccc(C)cc2)c1O	u	2µM*	u	u	1µM*
Cc1ccc(S(=O)(=O)N2CCC(C(=O)Nc3nnc(C)s3)CC2)cc1	11.1	-2.4%	3.9	-5.3%	-14.0%
CCOC(=O)c1ccc(NC(=O)CC2Sc3ncnn3C2=O)cc1 (stereo unspecified)	-0.6	22.4µM*	-0.7	6.8%	u
CCCc1cc(C(=O)N/N=C/c2cccn2C)cs1	-29.7	22.4µM*	-16.0	-17.0%	11.2µM*
